The subject of experiment [1] is Human papillomavirus type 1a protein E7 (residues 44-93). Kind of experiment: small molecules binding HPV E7 44-93 – biochemical, small-molecule microarray, residues 44-93, 635 nm fluorescence, primary screen (AID 1108).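 Note: E7 fragment applied at 1 µg/mL in TBST for 1 h at 4 C; score combines spot fluorescence with its signal to noise ratio.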 The note with it: fluorescence 635 nm, higher = more signal.
Experiment [2] can be described thus: hepatitis C replication reporter changes, two-sided – Huh7 cells, luciferase reporter, HCV replication inhibitor project, primary screen (AID 1109).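 Note: huh7 hepatoma cells harbouring a luciferase neomycin HCV replicon reporter; luciferase luminescence as measure of HCV replicon replication; test concentration not given here.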 As to conditions: Huh7 HCV replicon luciferase reporter, 48 h; higher = more signal.
Experiment [3] deals with Left-right determination factor 2 (Homo sapiens) (UniProt O00292). As to the kind of experiment: small molecules binding LEFTY2 protein – biochemical, small-molecule microarray, 635 nm fluorescence scan, primary screen (AID 1110). As to conditions: higher = more signal.
Sequence of Left-right determination factor 2 (Homo sapiens) (O00292 whole entry, looked up): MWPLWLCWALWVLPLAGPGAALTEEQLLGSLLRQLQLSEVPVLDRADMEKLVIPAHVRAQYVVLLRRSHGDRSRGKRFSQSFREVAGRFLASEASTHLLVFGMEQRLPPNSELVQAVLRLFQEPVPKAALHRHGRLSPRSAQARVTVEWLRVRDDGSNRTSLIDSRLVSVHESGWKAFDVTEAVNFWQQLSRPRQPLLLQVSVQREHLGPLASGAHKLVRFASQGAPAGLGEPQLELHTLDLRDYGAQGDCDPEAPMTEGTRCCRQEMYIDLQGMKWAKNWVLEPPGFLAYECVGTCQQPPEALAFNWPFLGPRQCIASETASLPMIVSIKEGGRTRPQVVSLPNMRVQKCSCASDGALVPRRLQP
The target of experiment [4] is Calmodulin-1 (Homo sapiens) (UniProt P0DP23). As to the kind of experiment: small molecules binding calmodulin-1 with EGTA – biochemical, small-molecule microarray, Cy5-labelled CALM1, profiling panel (AID 1111).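 Note: labelled calmodulin applied in Tris saline Tween buffer holding calcium plus EGTA and DTT.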 The note with it: Cy5-CALM1 binding fluorescence, higher = more signal.
The target is the same in experiment [5]. Kind of experiment: small molecules binding Ca-loaded calmodulin-1 – biochemical, small-molecule microarray, Cy5-labelled CALM1, plus calcium, artefact control for SMM control-protein annotation, profiling panel (AID 1112).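 Note: score merges spot fluorescence with signal to noise from triplicate slides.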 The note with it: Cy5-CALM1 binding fluorescence, higher = more signal.
Experiment [6] is described as follows: probe aWnt5a binding to arrayed compounds – biochemical, biotinylated probe, 635/667 nm fluorescence, primary screen (AID 1113).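 Note: score merges 667 nm fluorescence intensity with signal-to-noise per printed feature.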 As to conditions: small-molecule microarray, higher = more signal.
The nature of experiment [7]: probe aShh binding to arrayed compounds – biochemical, biotinylated probe, 635/667 nm fluorescence, primary screen (AID 1114).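 Note: probe is biotin-labelled aShh protein from a stem cell growth factor screen; measures binding of labelled protein to compounds printed on the slide; score merges feature fluorescence at 667 nm with signal-to-noise.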 The note with it: small-molecule microarray, higher = more signal.
The nature of experiment [8]: probe aNog binding to arrayed compounds – biochemical, biotinylated probe, 635/667 nm fluorescence, primary screen (AID 1115).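 Note: probe is biotinylated aNog protein used at 0.15 µg/mL for 1 h at 4 C; z-score combines 667 nm fluorescence of each spot with its signal to noise.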 The note with it: small-molecule microarray, higher = more signal.
Experiment [9] has as its target Torsin-1A-interacting protein 1 (Homo sapiens) (UniProt Q5JTV8). Kind of experiment: compound microarray binding of lysate hLAP1 – cell lysate, small-molecule microarray, COS7 lysate, 635/667 nm fluorescence, primary screen (AID 1116). As to conditions: 635 nm fluorescence, higher = more signal.
Experiment [10] has as its target Alpha-bungarotoxin (Bungarus multicinctus) (UniProt P60615). Kind of experiment: compounds binding labelled alpha-BTX control protein – biochemical, small-molecule microarray, Alexa647 label, 635/667 nm fluorescence, artefact control for SMM control protein annotation, profiling panel (AID 1117). The note with it: alpha-BTX-A647 binding fluorescence, higher = more signal.

A further experiment has as its target Albumin (Bos taurus) (UniProt P02769). Kind of experiment: compounds binding labelled BSA control protein – biochemical, small-molecule microarray, Alexa647 label, 635/667 nm fluorescence, artefact control for SMM control protein annotation, profiling panel (AID 1118).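 Note: score merges 667 nm emission intensity and signal-to-noise per printed compound spot.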 As to conditions: BSA-A647 binding, fluorescence 635 nm, higher = more signal.
Experiment [11] can be described thus: probe aXIP binding to arrayed compounds – biochemical, NeuroSMM set, 635/667 nm fluorescence, primary screen (AID 1119).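 Note: probe is the protein aXip251-270 applied at 1 µg/mL to compound-printed slides; binding of probe to printed compounds measured as 667 nm fluorescence plus signal to noise.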 As to conditions: small-molecule microarray, higher = more signal, called active from +8 up or from −8 down.
A short description of experiment [12]: probe aNOTCH3 binding on compound microarray – biochemical, small-molecule microarray, 635/667 nm fluorescence, primary screen (AID 1120).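 Note: probe is a biotin-tagged antibody raised against NOTCH3 rather than NOTCH3 protein; score merges spot fluorescence near 667 nm with spot signal to noise.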 The note with it: higher = more signal.
Experiment [13] can be described thus: probe aNOTCH2 binding on compound microarray – biochemical, small-molecule microarray, 635/667 nm fluorescence, primary screen (AID 1121).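 Note: score merges feature fluorescence read at 667 nm with its signal to noise.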 As to conditions: higher = more signal.
Experiment [14] concerns the target Carbonic anhydrase 2 (Homo sapiens) (UniProt P00918). As to the kind of experiment: compounds binding carbonic anhydrase 2 – biochemical, small-molecule microarray, Alexa647-labelled CAII, profiling panel (AID 1122). As to conditions: CAII-A647 binding fluorescence, higher = more signal.
A short description of experiment [15]: COS7 lysate on small-molecule microarray, probe aHis, 635 nm (AID 1123).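 Note: z-score combines 667nm fluorescence intensity with signal-to-noise per printed compound spot.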 As to conditions: COS7 cell lysate, fluorescence, higher = more signal.
A short description of experiment [16]: probe aLAP1 signal on lysate-treated microarray – cell lysate, small-molecule microarray, COS7 lysate, primary screen (AID 1124).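 Note: lysate comes from COS7 cells expressing LAP1 and is applied at 0.3 µg/mL; score merges spot fluorescence near 667 nm with signal-to-noise over triplicate slides.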 The note with it: probe aLAP1, fluorescence, higher = more signal.
The next experiment concerns Sam68 (KHDRBS1). Kind of experiment: compounds binding KHDRBS1 protein – biochemical, small-molecule microarray, 635 nm fluorescence, primary screen (AID 1125).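 Note: score merges 667 nm channel intensity with signal to noise over triplicate slides.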 As to conditions: higher = more signal.
In experiment [17] the test system is Chordin-like protein 2 (CHRDL2). As to the kind of experiment: compounds binding chordin-like 2 – biochemical, small-molecule microarray, 635 nm fluorescence, primary screen (AID 1126).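 Note: printed compound slides probed with Chrdl2 protein at 4 µg/mL for 1 h at 4 C; score merges 667 nm emission intensity with signal to noise over three replicate slides.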 As to conditions: fluorescence 635 nm, higher = more signal.
Experiment [18] has as its target Concanavalin-A (Canavalia ensiformis) (UniProt P02866). Kind of experiment: compounds binding concanavalin A lectin – biochemical, small-molecule microarray, Alexa647 label, 635 nm, artefact control for SMM control protein annotation, primary screen (AID 1127).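 Note: z combines 667 nm emission intensity with signal-to-noise across three replicate slides.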 The note with it: ConA-A647 binding fluorescence, higher = more signal.

Drawing on PubChem BioAssay, this text covers composite z-score, z-score and composite Z-score for five molecules.

Activity calls are given as the source filed them.

Sequence of Alpha-bungarotoxin (Bungarus multicinctus) (P60615 whole entry, looked up): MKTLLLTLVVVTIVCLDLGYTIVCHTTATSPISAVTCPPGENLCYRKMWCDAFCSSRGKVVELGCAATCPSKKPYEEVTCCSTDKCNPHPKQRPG
Sequence of Albumin (Bos taurus) (P02769 whole entry, looked up): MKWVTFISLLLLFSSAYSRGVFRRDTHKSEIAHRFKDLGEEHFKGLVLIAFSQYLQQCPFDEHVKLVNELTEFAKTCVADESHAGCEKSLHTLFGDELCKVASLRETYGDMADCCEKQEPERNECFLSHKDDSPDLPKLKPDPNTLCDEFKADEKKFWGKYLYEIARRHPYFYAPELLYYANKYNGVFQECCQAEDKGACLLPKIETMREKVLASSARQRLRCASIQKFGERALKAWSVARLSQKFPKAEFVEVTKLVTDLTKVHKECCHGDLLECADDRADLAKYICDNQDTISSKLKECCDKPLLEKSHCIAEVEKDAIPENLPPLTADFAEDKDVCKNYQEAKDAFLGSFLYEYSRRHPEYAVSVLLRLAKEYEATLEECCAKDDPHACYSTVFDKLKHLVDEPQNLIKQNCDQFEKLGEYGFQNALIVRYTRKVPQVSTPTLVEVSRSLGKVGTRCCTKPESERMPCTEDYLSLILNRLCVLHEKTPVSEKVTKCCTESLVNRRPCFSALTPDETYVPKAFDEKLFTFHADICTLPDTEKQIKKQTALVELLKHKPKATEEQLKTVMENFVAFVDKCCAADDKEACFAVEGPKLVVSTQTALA
Sequence of Torsin-1A-interacting protein 1 (Homo sapiens) (Q5JTV8 whole entry, looked up): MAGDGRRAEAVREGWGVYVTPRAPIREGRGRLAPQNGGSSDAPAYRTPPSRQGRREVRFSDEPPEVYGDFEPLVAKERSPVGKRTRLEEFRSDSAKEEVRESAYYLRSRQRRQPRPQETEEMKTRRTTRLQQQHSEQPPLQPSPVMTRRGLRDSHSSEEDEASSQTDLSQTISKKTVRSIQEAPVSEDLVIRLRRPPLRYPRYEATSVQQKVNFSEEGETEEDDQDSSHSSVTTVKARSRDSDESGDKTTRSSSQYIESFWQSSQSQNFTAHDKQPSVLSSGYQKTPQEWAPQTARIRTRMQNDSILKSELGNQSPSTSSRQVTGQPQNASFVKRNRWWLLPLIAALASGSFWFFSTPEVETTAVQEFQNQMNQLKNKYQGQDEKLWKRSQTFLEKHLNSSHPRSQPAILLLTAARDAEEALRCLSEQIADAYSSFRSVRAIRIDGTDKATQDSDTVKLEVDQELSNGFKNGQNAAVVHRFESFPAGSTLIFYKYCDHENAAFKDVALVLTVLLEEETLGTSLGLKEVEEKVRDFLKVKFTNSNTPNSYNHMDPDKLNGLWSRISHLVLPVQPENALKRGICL
Sequence of Concanavalin-A (Canavalia ensiformis) (P02866 whole entry, looked up): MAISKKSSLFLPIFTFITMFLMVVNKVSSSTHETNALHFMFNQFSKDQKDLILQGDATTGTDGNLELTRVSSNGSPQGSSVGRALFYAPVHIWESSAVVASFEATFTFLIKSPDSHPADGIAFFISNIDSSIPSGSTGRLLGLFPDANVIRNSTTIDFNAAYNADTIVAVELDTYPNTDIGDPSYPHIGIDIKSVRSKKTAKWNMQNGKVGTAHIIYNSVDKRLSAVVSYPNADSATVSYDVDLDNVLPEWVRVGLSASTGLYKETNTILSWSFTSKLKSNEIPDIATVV

With `C=C(/C(=C/C[C@H](OC(C)=O)c1ccc(OCCO)cc1)c1cc(C(=O)OC)ccc1OC)C(C)C`, the composite z-score in experiment [1] is 1.16; in experiment [3] it was 0.323; in experiment [4], 1.17; in [5] it was 0.116; in experiment [6], -0.0721; in experiment [7], -0.2. For the same molecule, the composite z-score was 0.775 in experiment [8]; 1.2 in [9]; 0.179 in experiment [10]; 0.322 with Albumin (Bos taurus); 0.0562 in [12]; -0.0666 in experiment [13]. Further, the composite z-score was 0.767 in experiment [14]; 1.73 in experiment [15]; -0.144 in experiment [16]; 1.31 with Sam68 (KHDRBS1); 0.305 in experiment [17]; 0.883 in [18]. The z-score in [2] was -1.19. Also, the composite Z-score in experiment [11] was 0.218 (inactive).
Regarding `COc1ccccc1CN1C(=O)c2ccccc2[C@@]2(Cc3ccccc3N(CCCN(C)C)C2=O)[C@@H]1c1ccc(CO)cc1`, the composite z-score in [1] was -0.0362; in experiment [3], 0.524; in experiment [4], -0.0574; in [5], -0.688; in experiment [6], -0.165; in experiment [7] it was -0.282. Moreover, the composite z-score is -0.273 in experiment [8]; 0.0163 in experiment [9]; -0.94 in experiment [10]; -0.909 in the experiment with Albumin (Bos taurus); -0.0797 in [12]; 0.0687 in experiment [13]. The composite z-score is -0.271 in [14]; 0.5 in experiment [15]; -0.0231 in experiment [16]; -0.204 in the experiment on Sam68 (KHDRBS1); 1.27 in experiment [17]; 0.417 in [18]. In experiment [2], the z-score is -1.86. In addition, the composite Z-score in experiment [11] was 0.027 (inactive).
On to `C=CC[C@]12N=C(c3ccc(OCCCO)cc3)O[C@H]1c1ccccc1N(CCS(=O)(=O)c1ccccc1)C2=O`, for which the composite z-score worked out at 1.41 in experiment [1]; 0.559 in [3]; 1.17 in experiment [4]; 0.289 in experiment [5]; 0.0775 in experiment [6]; 0.54 in experiment [7]. Further, the composite z-score is -0.484 in experiment [8]; 0.863 in [9]; 1.02 in experiment [10]; 0.922 with Albumin (Bos taurus); -0.0728 in experiment [12]; -0.0692 in [13]. In addition, the composite z-score in experiment [14] turned out to be 0.727; in experiment [15], 1.12; in experiment [16] it was 0.486; in the experiment on Sam68 (KHDRBS1), 1.3; in experiment [17] it was 0.873; in experiment [18], 1.18. Also, the z-score in experiment [2] was -2.26. Also, in [11], the composite Z-score was 0.526 (inactive).
Consider `CCN(CC)c1ccc(N2CC=CC34O[C@@H]5/C=C\CCC(C)OC(=O)C5[C@H]3C(=O)N(CCCCCO)[C@@H]4C2=O)cc1` (stereo not given in full), for which the composite z-score in experiment [1] is -2.06; in experiment [3] it was -1.5; in [4] it was -0.407; in experiment [5], 0.381; in experiment [6], -0.0346; in [7] it was -0.253. Further, the composite z-score is -0.234 in experiment [8]; -1.59 in [9]; -0.324 in [10]; -0.295 with Albumin (Bos taurus); -0.222 in experiment [12]; -0.19 in [13]. Moreover, the composite z-score in [14] was 0.905; in experiment [15], -1.05; in experiment [16], -0.472; with Sam68 (KHDRBS1), -2.57; in experiment [17], -1.16; in [18], -2.12. This molecule also registered a z-score in experiment [2] of 0.008. The composite Z-score in experiment [11] is -0.4 (inactive).
In the case of `COCCOC(=O)N1C(=O)[C@@]2(c3ccccc31)[C@H](C(=O)N1CCc3cc(OC)c(OC)cc3C1)[C@H]1C(=O)O[C@H](c3ccccc3)[C@H](c3ccccc3)N1[C@@H]2c1ccc(O)cc1`, the composite z-score in [1] was 1.13; in experiment [3], 0.337; in [4] it was 1.38; in experiment [5], 0.116; in experiment [6], -0.0125; in [7], -0.0769. In addition, the composite z-score is 0.511 in experiment [8]; 1.94 in experiment [9]; 1.65 in experiment [10]; 0.795 with Albumin (Bos taurus); -0.0072 in experiment [12]; 0.0129 in [13]. Moreover, the composite z-score in experiment [14] stood at 0.424; in experiment [15], 2.19; in experiment [16], 0.808; in the experiment on Sam68 (KHDRBS1) it was 1.31; in experiment [17] it was 0.628; in experiment [18], 1.17. Further, the z-score in experiment [2] is -0.515. In experiment [11], the composite Z-score is 0.27 (inactive).
